The supplement of paper PMC6897291
Structures can show the parent of a compound that is named as a salt.

System: RIVA
Test: growth inhibition by drug plus 177Lu-lilotomab satetraxetan (1 - RLU/untreated control) (fraction); higher = stronger inhibition
Conditions: 177Lu-lilotomab satetraxetan 0.5 ug/ml
Method: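 RIVA (RI-1) ABC-DLBCL cells were pretreated or not for 18 h with 0.5 ug/ml 177Lu-lilotomab satetraxetan (600 MBq/mg), washed and seeded (3000 cells/well) on 384-well plates pre-printed with the Selleck Cambridge Cancer Compound library. Viability was read by RealTime-Glo luminescence on days 3-6 after seeding. Effect = 1 - RLU/mean RLU of the 48 untreated no-drug control wells per plate; Bliss score = (M-E)/(1-Fa).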

| Structure (SMILES) | growth inhibition by drug plus 177Lu-lilotomab satetraxetan (10 nM, time (day): 3) | growth inhibition by drug plus 177Lu-lilotomab satetraxetan (10 nM, time (day): 4) | growth inhibition by drug plus 177Lu-lilotomab satetraxetan (10 nM, time (day): 5) | growth inhibition by drug plus 177Lu-lilotomab satetraxetan (10 nM, time (day): 6) | growth inhibition by drug plus 177Lu-lilotomab satetraxetan (100 nM, time (day): 3) | growth inhibition by drug plus 177Lu-lilotomab satetraxetan (100 nM, time (day): 4) | growth inhibition by drug plus 177Lu-lilotomab satetraxetan (100 nM, time (day): 5) | growth inhibition by drug plus 177Lu-lilotomab satetraxetan (100 nM, time (day): 6) |
| --- | --- | --- | --- | --- | --- | --- | --- | --- |
| C[C@]12CCC(=O)C=C1CC[C@@H]1[C@@H]2[C@@H](O)C[C@@]2(C)[C@H]1CC[C@]2(O)C(=O)CO [Hydrocortisone (Cortisol)] | 0.519 | 0.578 | 0.597 | 0.608 | 0.101 | 0.303 | 0.317 | 0.347 |
| O=C1CN2Cc3c(ccc(Cl)c3Cl)N=C2N1 [Anagrelide hydrochloride] | 0.579 | 0.615 | 0.628 | 0.641 | 0.541 | 0.572 | 0.579 | 0.558 |
| CCOC(=O)C1=C[C@]2(CC)CCCN3CCc4c(n1c1ccccc41)[C@@H]32 [Vinpocetine (Cavinton)] | 0.457 | 0.533 | 0.549 | 0.545 | 0.362 | 0.396 | 0.4 | 0.377 |
| Fc1cc(-c2cccc3ncc(-c4cnn(C5CCNCC5)c4)nc23)cc(F)c1CN1CCOCC1 | 0.548 | 0.579 | 0.59 | 0.593 | 0.571 | 0.589 | 0.6 | 0.592 |
| COc1cc(N2CCC(N3CCN(C)CC3)CC2)ccc1Nc1ncc(Cl)c(Nc2ccccc2S(=O)(=O)C(C)C)n1 | 0.354 | 0.492 | 0.509 | 0.521 | 0.198 | 0.273 | 0.278 | 0.268 |
